Test results published in PubChem BioAssay (Tox21).
Where “and” joins values, the source holds several entries; their conditions need not be identical. Equal values may be shown once. Unmarked numbers belong to inactive results. Where a call stands in place of a potency, no number is given. Calls of active or inactive are those of the source. Unless noted, the call rests on the fitted dose curve; in most records, active means well fitted curve in the direction sought with a large enough effect in the repeat runs; inconclusive means weak or mixed curves; inactive means no such curve, though single readings can be large; an effect the other way counts as inactive or inconclusive.

What was measured:
[1] = qHTS assay to identify small molecule antagonists of the glucocorticoid receptor (GR) signaling pathway - cell viability counter screen (AID 720693); further: nearly all actives have a fitted effect of over 55% in size
[2] = qHTS assay for identifying genotoxic compounds that show differential cytotoxicity against isogenic chicken DT40 cell lines with known DNA damage response pathways - Rad54/Ku70 mutant cell line (AID 743015); further: nearly all actives have a fitted effect of over 60% in size; further: potency means the concentration at half of the fitted maximal effect
[3] = qHTS assay to identify small molecule antagonists of the androgen receptor (AR) signaling pathway - cell viability counter screen (AID 743033; further: nearly all actives have a fitted effect of over 45% in size; further: potency means the concentration at half of the fitted maximal effect)
[4] = qHTS assay to identify small molecule antagonists of the thyroid receptor (TR) signaling pathway - cell viability counter screen (AID 743064); further: nearly all actives have a fitted effect of over 50% in size; further: potency means the concentration at half of the fitted maximal effect
In short: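 Counter screen for cytotoxicity: compound plus T3 (1 nM final) on GH3.TRE-Luc cells, 23.5 h at 37 °C, then fluorescence viability readout with CellTiter-Fluor.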

[5] = qHTS assay to identify small molecule antagonists of the thyroid receptor (TR) signaling pathway (AID 743065); further: nearly all actives have a fitted effect of over 55% in size; further: potency means the concentration at half of the fitted maximal effect
In short: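 GH3.TRE-Luc rat pituitary cells carrying two TR response elements driving luciferase were plated for 4 h, given compound plus 1 nM T3 (final), and incubated 23.5 h at 37 C. ONE-Glo luminescence measured reporter inhibition; CellTiter-Fluor fluorescence tracked cytotoxicity.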

[6] = test system: thyroid hormone receptor (rat, GH3 cells); assay: qHTS assay to identify small molecule agonists of the thyroid receptor (TR) signaling pathway (AID 743066; calls by dose curve)
[7] = qHTS assay to identify small molecule antagonists of the estrogen receptor alpha (ER-alpha) signaling pathway - cell viability counter screen (AID 743074; calls by dose curve;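 further: HEK293 cells carrying ER-alpha-UAS-bla reporter stimulated with 17beta-estradiol; nearly all actives have a fitted effect of over 45% in size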)
[8] = molecular target: Estrogen receptor (Homo sapiens) (UniProt P03372); assay: qHTS assay to identify small molecule agonists of the estrogen receptor alpha (ER-alpha) signaling pathway (AID 743075; calls by dose curve;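 further: HEK293 GripTite cells with ER-alpha and UAS-driven beta-lactamase reporter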; further: potency means the concentration at half of the fitted maximal effect)
[9] = molecular target: Estrogen receptor (Homo sapiens) (UniProt P03372); assay: qHTS assay to identify small molecule agonists of the estrogen receptor alpha (ER-alpha) signaling pathway using the BG1 cell line (AID 743079); further: nearly all actives have a fitted effect of over 20% in size; further: potency means the concentration at half of the fitted maximal effect
[10] = qHTS assay to identify small molecule antagonists of the estrogen receptor alpha (ER-alpha) signaling pathway using the BG1 cell line (AID 743080; calls by dose curve;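 further: BG1 cells stimulated with 17beta-estradiol alongside compound; nearly all actives have a fitted effect of over 25% in size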; further: potency means the concentration at half of the fitted maximal effect)
In short: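 Luciferase inhibition measured with ONE-Glo after 30 min at RT in BG1Luc4E2 cells given test compounds and 17beta-estradiol for 21.5 h at 37 C; CellTiter-Fluor viability read in the same wells beforehand.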

[11] = qHTS assay to identify small molecule antagonists of the estrogen receptor alpha (ER-alpha) signaling pathway using the BG1 cell line - cell viability counter screen (AID 743081);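 further: compound given together with 17beta-estradiol as the ER stimulus; nearly all actives have a fitted effect of over 45% in size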; further: potency means the concentration at half of the fitted maximal effect
Aromatase (Homo sapiens) = Aromatase (Homo sapiens) (UniProt P11511); assay: qHTS assay to identify aromatase inhibitors (AID 743083); further: nearly all actives have a fitted effect of over 55% in size; further: potency means the concentration at half of the fitted maximal effect
[12] = qHTS assay for identifying genotoxic compounds that show differential cytotoxicity against isogenic chicken DT40 cell lines with known DNA damage response pathways - Rev3 mutant cell line (AID 743014); further: nearly all actives have a fitted effect of over 55% in size; further: potency means the concentration at half of the fitted maximal effect
[13] = qHTS assay to identify small molecule antagonists of the androgen receptor (AR) signaling pathway using the MDA cell line - cell viability counter screen (AID 743041; further: nearly all actives have a fitted effect of over 45% in size)
In short: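 In this qHTS counter assay, fluorescence intensity after CellTiter-Fluor addition indicated viability of MDA-kb2 AR-luc cells given compounds and R1881 for 16 h at 37C.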

[14] = molecular target: Estrogen receptor (Homo sapiens) (UniProt P03372); assay: qHTS assay to identify small molecule antagonists of the estrogen receptor alpha (ER-alpha) signaling pathway (AID 743069; active means well fitted curve in the direction sought with a large enough effect in the signal ratio in the repeat runs, not every such curve was filed as active; inconclusive means weak or mixed curves, or effect the other way; inactive means no such curve, though single readings can be large or run the other way; the % refers to the signal ratio)
In short: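 A 17beta-estradiol challenge was applied right after compound transfer to ER-alpha-UAS-bla HEK293 cells previously kept in charcoal-stripped serum. Plates stood 18 hr at 37C and 5% CO2; fluorescence was read following 2 hr FRET substrate loading at room temperature.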

[15] = qHTS assay for identifying genotoxic compounds that show differential cytotoxicity against isogenic chicken DT40 cell lines with known DNA damage response pathways - wild type cell line (AID 743012); further: nearly all actives have a fitted effect of over 60% in size; further: potency means the concentration at half of the fitted maximal effect
In short: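 Cytotoxicity in repair-proficient parental chicken DT40 cells serves as the comparator for Rad54/Ku70- and Rev3-deficient lines. Cells were exposed to compounds for 40 h at 37 C/5% CO2, and ATP-based luminescence (CellTiter-Glo) measured viability.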

[16] = molecular target: Androgen receptor (Homo sapiens) (UniProt P10275); assay: qHTS assay to identify small molecule agonists of the androgen receptor (AR) signaling pathway using the MDA cell line (AID 743040; further: nearly all actives have a fitted effect of over 20% in size)
In short: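 Cell-based luciferase reporter: MDA-kb2, MMTV promoter (AR + GR response elements). 16 h compound exposure at 37C; ONE-Glo, 30 min RT, luminescence.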

[17] = molecular target: Androgen receptor (Homo sapiens) (UniProt P10275); assay: qHTS assay to identify small molecule antagonists of the androgen receptor (AR) signaling pathway (AID 743035; active means well fitted inhibition curve with a large enough effect in the signal ratio in the repeat runs, not every such curve was filed as active; inconclusive means weak or mixed curves, or effect the other way; inactive means no such curve, though single readings can be large or run the other way; the % refers to the signal ratio)
In short: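 Steps: seed AR-UAS-bla GripTite HEK293 cells, incubate 4 h at 37C; pin in test compound, then add agonist R1881; incubate 16 h at 37C; add LiveBLAzer B/G FRET substrate, 2 h at room temperature; read fluorescence.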

[18] = molecular target: Androgen receptor (Homo sapiens) (UniProt P10275); assay: qHTS assay to identify small molecule agonists of the androgen receptor (AR) signaling pathway (AID 743036; active means well fitted activation curve with a large enough effect in the signal ratio in the repeat runs, with a control signal flat, not every such curve was filed as active; inconclusive means weak or mixed curves, or effect the other way; inactive means no such curve, though single readings can be large or run the other way; the % refers to the signal ratio)
In short: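 In this Tox21 qHTS, 2,000 HEK293 AR-bla cells per well were incubated with compounds for 16 h at 37C and 5% CO2. Fluorescence intensity was recorded 2 h after adding LiveBLAzer B/G FRET substrate at room temperature.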

[19] = molecular target: Androgen receptor (Homo sapiens) (UniProt P10275); assay: qHTS assay to identify small molecule antagonists of the androgen receptor (AR) signaling pathway using the MDA cell line (AID 743042; further: nearly all actives have a fitted effect of over 55% in size)
In short: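 MDA-kb2 cells (human breast carcinoma, stably carrying an MMTV-luciferase reporter responsive to AR and GR) were plated at 3,000 cells/well and preincubated 5 hr at 37C, then given compound plus R1881 agonist for 16 h. ONE-Glo luminescence was read.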

Chain of Aromatase (Homo sapiens) (P11511 whole entry, looked up): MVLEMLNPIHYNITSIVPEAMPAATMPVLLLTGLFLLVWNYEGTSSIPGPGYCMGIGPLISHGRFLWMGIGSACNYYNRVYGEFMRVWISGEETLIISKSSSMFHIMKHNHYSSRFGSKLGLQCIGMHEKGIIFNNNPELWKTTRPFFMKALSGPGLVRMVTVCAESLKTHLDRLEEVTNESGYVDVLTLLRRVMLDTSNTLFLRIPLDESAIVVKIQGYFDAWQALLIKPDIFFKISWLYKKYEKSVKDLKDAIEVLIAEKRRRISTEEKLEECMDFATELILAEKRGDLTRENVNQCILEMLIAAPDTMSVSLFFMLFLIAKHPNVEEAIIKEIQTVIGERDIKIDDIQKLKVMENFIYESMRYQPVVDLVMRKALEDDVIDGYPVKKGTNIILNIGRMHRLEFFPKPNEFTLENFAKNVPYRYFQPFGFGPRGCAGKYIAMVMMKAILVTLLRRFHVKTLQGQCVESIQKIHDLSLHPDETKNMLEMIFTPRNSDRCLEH
Chain of Estrogen receptor (Homo sapiens) (P03372 whole entry, looked up): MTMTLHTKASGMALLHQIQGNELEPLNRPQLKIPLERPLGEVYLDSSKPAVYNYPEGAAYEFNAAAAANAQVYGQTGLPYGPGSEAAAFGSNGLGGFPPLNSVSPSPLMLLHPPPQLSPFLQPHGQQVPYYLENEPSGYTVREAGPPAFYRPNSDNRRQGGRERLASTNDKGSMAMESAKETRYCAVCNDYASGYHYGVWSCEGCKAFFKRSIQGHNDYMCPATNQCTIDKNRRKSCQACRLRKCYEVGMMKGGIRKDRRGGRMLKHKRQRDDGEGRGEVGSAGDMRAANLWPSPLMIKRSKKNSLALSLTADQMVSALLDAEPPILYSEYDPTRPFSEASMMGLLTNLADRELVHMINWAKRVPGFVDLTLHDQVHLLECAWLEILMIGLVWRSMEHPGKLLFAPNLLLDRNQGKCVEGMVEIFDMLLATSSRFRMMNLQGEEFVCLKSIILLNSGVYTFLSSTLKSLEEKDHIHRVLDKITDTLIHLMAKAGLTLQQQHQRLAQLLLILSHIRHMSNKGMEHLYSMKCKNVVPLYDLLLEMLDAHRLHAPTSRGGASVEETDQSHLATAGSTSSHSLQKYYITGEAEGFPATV
Chain of Androgen receptor (Homo sapiens) (P10275 whole entry, looked up): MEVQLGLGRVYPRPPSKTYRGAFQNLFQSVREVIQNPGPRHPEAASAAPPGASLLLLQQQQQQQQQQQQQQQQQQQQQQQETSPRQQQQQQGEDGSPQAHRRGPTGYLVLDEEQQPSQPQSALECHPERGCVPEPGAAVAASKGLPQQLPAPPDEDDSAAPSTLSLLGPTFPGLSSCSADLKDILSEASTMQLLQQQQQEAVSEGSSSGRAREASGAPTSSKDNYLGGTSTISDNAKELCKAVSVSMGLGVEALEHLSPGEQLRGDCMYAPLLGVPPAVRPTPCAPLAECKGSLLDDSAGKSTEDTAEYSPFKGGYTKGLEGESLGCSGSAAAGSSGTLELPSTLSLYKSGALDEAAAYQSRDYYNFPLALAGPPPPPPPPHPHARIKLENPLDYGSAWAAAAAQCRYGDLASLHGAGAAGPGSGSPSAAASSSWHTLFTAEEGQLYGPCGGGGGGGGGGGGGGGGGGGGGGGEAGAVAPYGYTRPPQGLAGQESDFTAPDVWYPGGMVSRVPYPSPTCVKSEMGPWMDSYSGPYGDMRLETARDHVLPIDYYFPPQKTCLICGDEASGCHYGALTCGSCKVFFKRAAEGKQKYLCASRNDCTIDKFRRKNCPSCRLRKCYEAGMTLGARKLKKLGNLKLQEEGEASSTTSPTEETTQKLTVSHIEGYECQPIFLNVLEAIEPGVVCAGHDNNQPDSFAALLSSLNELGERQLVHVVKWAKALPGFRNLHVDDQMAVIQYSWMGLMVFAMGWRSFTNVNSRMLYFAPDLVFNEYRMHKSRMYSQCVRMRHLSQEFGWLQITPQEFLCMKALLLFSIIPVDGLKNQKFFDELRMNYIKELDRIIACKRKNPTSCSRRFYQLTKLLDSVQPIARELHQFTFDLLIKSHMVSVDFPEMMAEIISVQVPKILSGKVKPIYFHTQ

SMILES | Potency [1] | Potency [2] | Potency [3] | Potency [4] | Potency [5] | outcome [6] | outcome [7] | Potency [8] | Potency [9] | Potency [10] | Potency [11] | Potency (Aromatase (Homo sapiens)) | Potency [12] | Potency [13] | Potency [14] | Potency [15] | outcome [16] | Potency [17] | outcome [18] | Potency [19]
CC(C)=CCCC(C)C=O (configuration not stated) | inactive | 61.1 µM (active) | inactive | inactive | inactive | inactive | inactive | inactive | inactive | inactive | inactive | inactive | – | – | – | – | – | – | – | –
O=C(OCCCCCOC(=O)c1ccccc1)c1ccccc1 | inactive | – | inactive | inactive | inactive | inactive | inactive | inactive | – | – | inactive | inactive | 61.1 µM (active) | inactive | inactive | – | – | – | – | –
O=C1CCCN1CCO | inactive | – | – | inactive | inactive | inactive | inactive | inactive | inactive | inactive | inactive | inactive | 54.5 µM (active) | – | inactive | – | – | – | – | –
CC(C)=CCC/C(C)=C/C=N/O | inactive | – | inactive | inactive | inactive | inactive | inactive | inactive | inactive | inactive | inactive | inactive | – | inactive | inactive | – | – | – | – | –
C/C(=C(\CCO)SS/C(CCO)=C(\C)N(C=O)Cc1cnc(C)nc1N)N(C=O)Cc1cnc(C)nc1N | inactive | inactive | inactive | inactive | inactive | inactive | inactive | inactive | inactive | inactive | inactive | inactive | – | – | inactive | – | – | – | – | –
Cc1c(Cl)cccc1Nc1ccccc1C(=O)O | inactive | – | – | – | 13.3 µM (active) | – | inactive | inactive | inactive | inactive | inactive | inactive | inactive | inactive | – | – | – | – | – | –
O=C(O)c1ccccc1[N+](=O)[O-] | – | inactive | inactive | inactive | inactive | inactive | inactive | – | – | – | inactive | inactive | inactive | inactive | – | inactive | – | – | – | –
CC(C)C[C@H](NC(=O)[C@H](Cc1ccccc1)NC(=O)c1cnccn1)B(O)O | – | 11.9 nM (active) and 10.6 nM (active) | 0.0076 µM (active) | 18.8 nM (active) and 11.9 nM (active) | 23.7 nM (active) and 16.8 nM (active) | – | inactive | – | – | 66.8 nM (active) and 53.1 nM (active) | 1.06 µM (active) and 668 nM (active) | 21.1 nM (active) and 15 nM (active) | 13.3 nM (active) and 9.4 nM (active) | – | – | 13.3 nM (active) and 11.9 nM (active) | – | – | – | –
CCCCOC(=O)C(C)Oc1ccc(Oc2ccc(C(F)(F)F)cn2)cc1 (configuration not stated) | inactive | – | inactive | inactive | inactive | inactive | inactive | inactive | inactive | inactive | inactive | – | – | inactive | – | – | – | – | – | –
CO[C@@H]1COCC[C@@H]1N[C@@H]1CC[C@@](C(=O)N2CCc3ncc(C(F)(F)F)cc3C2)(C(C)C)C1 | inactive | – | inactive | inactive | – | – | inactive | – | – | – | inactive | inactive | – | inactive | – | – | – | – | – | –
C=C(C)C(=O)OCCCCCCCCCCOC(=O)C(=C)C | inactive | – | inactive | inactive | inactive | inactive | inactive | – | – | – | inactive | inactive | 30.6 µM (active) | inactive | – | – | – | – | – | –
CC(C)(C(=O)O)c1ccc(C(O)CCCN2CCC(C(O)(c3ccccc3)c3ccccc3)CC2)cc1 (configuration not stated) | inactive | – | inactive | inactive | inactive | inactive | inactive | inactive | inactive | inactive | – | – | – | inactive | inactive | – | – | – | – | –
NCCOCCOCCN | – | 24.3 µM (active) | – | inactive | – | inactive | inactive | – | – | – | inactive | inactive | 24.3 µM (active) | – | – | 24.3 µM (active) | inactive | – | – | –
O=C(Nc1ccc2c(c1)Cc1ccccc1-2)C(F)(F)F | inactive | 54.5 µM (active) | inactive | inactive | inactive | inactive | inactive | – | – | – | inactive | inactive | – | inactive | – | – | – | – | – | –
CC(Cc1ccccc1)(NC(=O)CN)c1ccccc1 (configuration not stated) | inactive | – | inactive | – | – | inactive | inactive | inactive | inactive | inactive | inactive | inactive | inactive | inactive | inactive | – | – | – | – | –
C[C@H](CN1CCCC1)C(=O)c1ccc(C(F)(F)F)cc1 | – | 8.41 µM (active) | inactive | inactive | 26.6 µM (active) | inactive | inactive | – | – | – | – | inactive | 10.6 µM (active) | inactive | – | 6.68 µM (active) | – | – | – | –
Cc1ccc2ccccc2c1[N+](=O)[O-] | inactive | – | inactive | inactive | inactive | – | inactive | inactive | inactive | inactive | inactive | – | – | inactive | inactive | – | – | – | – | –
Oc1ccc(Oc2ccccc2)cc1 | – | 36.6 µM (active) | inactive | 41 µM (active) | 20.6 µM (active) | inactive | inactive | 0.0736 µM [inconclusive] (active) | 7.3 µM (active) | – | inactive | – | 23.1 µM (active) | inactive | inactive | 20.6 µM (active) | – | – | – | –
CC1(C)[C@@H]2CC[C@]3(C2)[C@@H]1C(=O)CCC3(C)C | inactive | – | inactive | inactive | inactive | inactive | – | inactive | inactive | inactive | inactive | – | – | inactive | inactive | – | inactive | inactive | inactive | inactive
